A number with no mark means an inactive call. How the calls were made is not given here.
These compounds were tested against Pantothenate synthetase (Mycobacterium tuberculosis (strain ATCC 25618 / H37Rv)) (UniProt P9WIL5) (assay: Recombinant Mtb pantothenate synthetase (PanC) inhibitors, coupled enzyme, confirmatory (AID 375;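 further: 0% = full reaction with vehicle and 100% = no enzyme background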)). Details: coupled enzyme assay; at 10 µM, hits give high values.
Chain of Pantothenate synthetase (Mycobacterium tuberculosis (strain ATCC 25618 / H37Rv)) (P9WIL5 whole entry, looked up): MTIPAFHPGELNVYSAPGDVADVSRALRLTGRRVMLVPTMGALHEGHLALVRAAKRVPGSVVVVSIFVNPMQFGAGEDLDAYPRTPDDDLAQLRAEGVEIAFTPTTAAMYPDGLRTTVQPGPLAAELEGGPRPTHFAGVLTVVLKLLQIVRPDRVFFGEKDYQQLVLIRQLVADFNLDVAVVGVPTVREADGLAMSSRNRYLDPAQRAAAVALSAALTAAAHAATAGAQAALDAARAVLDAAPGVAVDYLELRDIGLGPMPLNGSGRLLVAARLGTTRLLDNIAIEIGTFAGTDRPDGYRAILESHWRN
In the case of `COc1cc(Cn2c(C(=O)O)cc3sccc32)cc(OC)c1OC`, the inhibition is reported as 0%.
`COC(=O)c1cn(C(=O)c2ccc(Br)o2)c2ccccc12` was tested, and the inhibition was 0%.
`Cc1cc(C)n(-c2nc3ccccc3c(=O)n2OCCOc2ccccc2)n1` showed an inhibition of 3%.
`O=C(CN(Cc1ccc(F)cc1)C(=O)Cn1nnc2ccccc21)NCC1CCCO1` (configuration not stated) was tested, and the inhibition was 0%.
With `CCOC(=O)CNC(=O)Cn1cnc2c(nnn2-c2cccc(Cl)c2)c1=O` the inhibition was 0%.
`O=C1c2ccccc2NC2CCCCCN12` (configuration not stated) showed an inhibition of 0%.
In the case of `O=C(NC1CCCCC1)c1nc2c(nnn2Cc2ccccc2Cl)c(=O)[nH]1`, the inhibition is reported as 0%.
Compound `CCC(Sc1ccc2nnc(-c3ccc(F)cc3)n2n1)C(=O)OC` (configuration not stated) has an inhibition of 0%.
For `COc1ccc(C2C(C(=O)Nc3cccnc3)=C(C)Nc3nc(-c4cccs4)nn32)cc1OC` (configuration not stated), the inhibition was 6%.
With `CCOC(=O)C1CCCN(C(=O)c2cc3c(C)nc4ccccc4c3o2)C1` (configuration not stated) the inhibition was 7%.
`CCOC(=O)N1CCC(N2C(=O)c3ccccc3C2Nc2cccnc2)CC1` (configuration not stated) showed an inhibition of 4%.
`CC1NC2(C(=O)N(Cc3ccccc3)c3ccccc32)C2C(=O)N(c3ccccc3)C(=O)C12` (configuration not stated) showed an inhibition of 0%.
With `CCOC(=O)C(C)Sc1nnc(Cc2cc(=O)[nH]c(=O)[nH]2)n1-c1ccc(Cl)cc1` (configuration not stated) the inhibition was 0%.
`CCOC(=O)CN1CC23C=CC(O2)C(C(=O)Nc2ccc(OCC)cc2)C3C1=O` (configuration not stated) was tested, and the inhibition was 3%.
For `O=C(CCn1[nH]c(=O)c2ccccc2c1=O)NCCO`, the inhibition was 0%.
`CC(C)NC(=O)CSc1nc2ccccc2n1-c1ccccc1` was tested, and the inhibition was 1%.
`C/C(=C(\C#N)C(=O)NCCCN1CCOCC1)N(C)C` gave an inhibition of 0%.
For `CC(C)(C)c1cc(NS(=O)(=O)c2ccc3c(c2)OCCO3)on1`, the inhibition was 0%.
In the case of `O=C(Cn1c(C(=O)NCC2CCCO2)cc2sccc21)c1ccccc1` (configuration not stated), the inhibition is reported as 0%.
`CCOc1ccc(NC(=O)CSc2nnc(COc3c(C)cccc3C)o2)cc1` gave an inhibition of 1%.
Compound `O=C(CSc1nnc(CNC(=O)c2cccs2)o1)NC1CCCC1` has an inhibition of 0%.
`O=C(NCCCN1CCN(CCCNC(=O)c2ccc(F)cc2)CC1)c1ccc(F)cc1` gave an inhibition of 0%.
